Sampled rows, rich in hits. Any-hit rate of the full collection: about 4.2%.
tim23-1 inh: growth inhibitors of tim23-1 mutant yeast, primary screen, luminescence, uHTS | 330,000 tested, 1.3% active | S. cerevisiae tim23-1 growth, BacTiter-Glo luminescence, 24 h | inhibition, % at 20 µM;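 active = growth inhibition of the mutant yeast at or above 50%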;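 also: temperature-sensitive mutant grown at 25 °C; plate controls were DMSO-treated mutant yeast for no effect and medium wells lacking yeast for full effect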
tim10-1 inh: growth inhibitors of tim10-1 mutant yeast, primary screen, luminescence, uHTS; S. cerevisiae tim10-1 ts strain growth, BacTiter-Glo, 24 h; AID 463190, 2010; 330,000 tested, 2.2% active; inhibition, % at 20 µM;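 active = inhibition of at least 40%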;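 also: mutant grown at 25 °C; 0% = DMSO wells with yeast and 100% = wells holding no yeast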
V-ATPase pH: regulators of yeast V-ATPase proton pumping, primary screen, pHLuorin cytosolic pH fluorescence. S. cerevisiae. 350,000 tested, 0.37% active. response, % at 10 µM; in the data active = response mostly above about 7.3%, no sharp cut-off; inactive = mostly below about 5.4%; also: actives read high
NALP3 yeast inh: NALP3 inflammasome inhibitors in reconstituted yeast, primary screen, luminescence, uHTS | 330,000 tested, 0.39% active | Yeast reconstituted NLRP3/ASC/caspase-1, beta-gal luminescence, 24 h | inhibition, % at 10 µM;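 active = inhibition of 50% or more; inactive = inhibition below 50%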;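 also: plate controls were induced DMSO wells for no effect and uninduced yeast grown without galactose for full effect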
NALP1 inh: NALP1 inflammasome inhibitors in reconstituted yeast, colorimetric, S. cerevisiae, triplicate retest; AID 2071, 2009; S. cerevisiae NALP1/ASC/caspase-1 growth, X-gal OD620, 72 h; 280,000 tested, 0.61% active; inhibition, % at 10 µM; in the data active = inhibition mostly above about 24%, no sharp cut-off; inactive = mostly below about 32%
TIM10 inh: growth inhibitors of isogenic TIM10 control yeast, primary screen, counter-screen for tim10-1 yeast inhibitor project, luminescence, uHTS | S. cerevisiae TIM10 strain growth, BacTiter-Glo luminescence, 24 h | inhibition, % at 10 µM | 330,000 tested, 1.4% active;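 active = inhibition of 40% or more at the single tested concentration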;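 also: wild-type TIM10 isogenic control strain grown at permissive 25 °C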
NALP3 yeast conf: NALP3 inhibitors retested in yeast, confirmation, luminescence, single concentration. shares compounds with NALP3 yeast inh. yeast expressing human NALP3. inhibition, % at 10 µM. AID 435006, 2010. 1,300 tested, 81% active; in the data active = inhibition above about 48%
Casp1-ASC yeast: CASP1-PYCARD signaling inhibition in yeast, confirmatory test, counterassay for NLRP3 inhibitor program, one-dose | shares compounds with NALP3 yeast inh | yeast expressing Caspase-1-ASC, luminescence counter screen | 1,000 tested, 66% active | inhibition, % at 10 µM
NALP3 retest: NALP3 inhibitors in yeast, repeat test, confirmation, luminescence, single concentration, retest; shares compounds with NALP3 yeast inh; yeast expressing human NALP3, luminescence read-out; inhibition, % at 10 µM; 1,000 tested, 53% active; AID 488794, 2010
tim10-1 confirm: growth inhibitors of tim10-1 mutant yeast, confirmation, single concentration, luminescence, S. cerevisiae; shares compounds with tim10-1 inh; S. cerevisiae tim10-1 ts strain growth, BacTiter-Glo, 24 h; inhibition, % at 20 µM; 7,400 tested, 56% active;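 active = inhibition of yeast growth at or above a set limit in either of two repeat tests at 20 µM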;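 also: tim10-1 mutant grown at permissive 25 °C to find synthetic lethal compounds; 0% = DMSO yeast wells and 100% = medium wells without yeast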
tim10 confirm: growth inhibitors of wild-type TIM10 yeast, confirmation, counter-screen for tim10-1 synthetic lethality project, single concentration, luminescence, S. cerevisiae | shares compounds with TIM10 inh | S. cerevisiae tim10 strain growth, BacTiter-Glo luminescence, 24 h | inhibition, % at 10 µM | 4,600 tested, 63% active | AID 463215, 2010;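 active = inhibition of yeast growth at or above a set limit in either of two replicates at 10 µM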;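 also: this counterscreen used the strain with wild-type TIM10; 0% = yeast with DMSO and 100% = medium wells lacking yeast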
tim23-1 conf: tim23-1 mutant yeast growth inhibitors, confirmation, luminescence, single concentration. shares compounds with tim23-1 inh. S. cerevisiae tim23-1 growth, BacTiter-Glo luminescence, 24 h. inhibition, % at 20 µM. 4,400 tested, 83% active. AID 463218, 2010;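 active = inhibition above about 39% in either of two replicate wells at 20 µM, limit read from the data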;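 also: temperature-sensitive tim23-1 mutant grown at 25 °C; 0% = DMSO wells with yeast and 100% = medium wells without yeast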
* hit, by the source's call; x = not tested or not shown. Rule as the data show it, unless noted: active = inhibition above about 50%; inactive = the rest.

SMILES | tim23-1 inh | tim10-1 inh | V-ATPase pH | NALP3 yeast inh | NALP1 inh | TIM10 inh | NALP3 yeast conf | Casp1-ASC yeast | NALP3 retest | tim10-1 confirm | tim10 confirm | tim23-1 conf
CCOc1c2ccoc2nc2c(OC)c(OC)ccc12 | 61* | 27 | 1 | 50* | -11 | 34 | 68* | 48 | 44 | x | x | 65*
O=C(Cn1cnc(S(=O)(=O)N2CCCC2)c1)Nc1cccc(F)c1 | -7 | -10 | 1 | 4 | -12 | -2 | x | x | x | x | x | x
O=C(COC(=O)COc1ccc2ccccc2c1)NCC(F)(F)F | 1 | 7 | 7 | 14 | -19 | -4 | x | x | x | x | x | x
COc1cnc(-c2ccccn2)nc1N(C)C | -4 | -18 | -1 | 10 | -1 | -12 | x | x | x | x | x | x
CC(C)C(=O)NC(c1ccco1)c1ccc2cccnc2c1O (configuration not stated) | 35 | 26 | 1 | 14 | -12 | 18 | x | x | x | x | x | x
COc1cc([C@H]2c3c(cc(OC)c(O)c3OC)C[C@@H](CO)[C@@H]2CO[C@@H]2O[C@H](CO)[C@@H](O)[C@H](O)[C@H]2O)cc(OC)c1O | -2 | 12 | 2 | 1 | x | -6 | x | x | x | x | x | x
O=S(=O)(c1ccc(Cl)cc1)N1CCN(c2ncnc3sccc23)CC1 | 58* | -1 | -1 | 50* | x | 9 | 52* | 44 | 37 | x | x | 31
COc1ccc(NC(=O)CC2C(=O)N(c3cccc(C)c3)C(=O)N2C2CCCCC2)cc1 (configuration not stated) | 23 | 40 | 0 | -14 | -4 | 11 | x | x | x | 23 | x | x
Cn1ncc2c(O/N=C(\N)c3ccc(C(C)(C)C)cc3)ncnc21 | 55* | 27 | 18 | 54* | x | 79* | 78* | 82* | 67* | x | 84* | 24
CCOC(=O)C1(C(N)=O)OC1(c1ccc(Cl)cc1)c1ccccc1Cl (configuration not stated) | x | x | -2 | x | x | x | x | x | x | x | x | x
CCC(=O)Nc1ccc(NC(=O)c2cc3ccccc3o2)c(OC)c1 | 11 | -3 | -2 | 26 | 22 | 16 | x | x | x | x | x | x
c1ccc2c(c1)OC(CCCN1CCCCC1)c1ccccc1S2 (configuration not stated) | -18 | 18 | -2 | 35 | 25 | 6 | x | x | x | x | x | x
O=C(NN1C(=O)C2C3c4ccccc4C(c4ccccc43)C2C1=O)C1CC1 (configuration not stated) | -2 | -3 | 0 | 8 | 4 | 6 | x | x | x | x | x | x
CC(c1cccs1)N(C(=O)Nc1ccccc1)C1CCCCC1 (configuration not stated) | 35 | 36 | 3 | 6 | -4 | 36 | x | x | x | x | x | x
O=C(Oc1c(Cl)cc(Cl)c2cccnc12)c1cccs1 | 56* | 44* | 1 | 61* | -3 | 64* | 70* | 83* | 81* | 48* | 57* | 62*
Cc1ccc(-c2csc(NC(=O)c3ccccc3F)c2C(=O)O)cc1 | 83* | 79* | 1 | 71* | 4 | 74* | 86* | 76* | 64* | 79* | 84* | 88*
Cc1ccc(-c2csc(NC(=O)c3ccc(F)cc3)c2C(=O)O)cc1 | 77* | 81* | 1 | 83* | 46 | 82* | 91* | 92* | 38 | 82* | 94* | 88*
CCOC(=O)c1sc(=NC(=O)c2ccccc2)n(C)c1C | 54* | 24 | 4 | 63* | 3 | 71* | 75* | x | x | x | 62* | 74*
Clc1cncc(Cl)c1N/N=C/c1ccncc1 | 54* | 0 | 1 | 65* | 31 | 18 | 30 | x | x | x | x | 25
COc1ccc(-c2nc3ccccc3[nH]2)cc1 | 63* | -2 | -1 | 55* | 10 | 36 | 62* | 57* | 66* | x | x | 57*
COc1ccccc1NS(=O)(=O)c1cccc(C(=O)N/N=C(\C)c2cccnc2)c1 | 2 | -3 | 6 | 10 | x | 9 | x | x | x | x | x | x
O=C(Nc1scc(-c2ccccc2)c1C(=O)O)c1ccc(F)cc1 | 85* | 67* | 0 | 61* | 6 | 60* | 74* | 48 | 60* | 72* | 45* | 86*
Clc1ccc(OCCn2cnc3ccccc32)c(Cl)c1 | 54* | 24 | 9 | 71* | 14 | 7 | 62* | 77* | 63* | x | x | 28
CC1=C(C(N)=O)C(c2cccs2)n2ncnc2N1 (configuration not stated) | 14 | 7 | -1 | -5 | x | -14 | x | x | x | x | x | x
CN(C)c1ccc(/C=C/c2ccc3ccccc3[n+]2C)cc1 | 75* | 85* | 2 | 52* | 60* | 81* | 33 | x | x | 81* | 9 | 76*
SMILES | tim23-1 inh | tim10-1 inh | V-ATPase pH | NALP3 yeast inh | NALP1 inh | TIM10 inh | NALP3 yeast conf | Casp1-ASC yeast | NALP3 retest | tim10-1 confirm | tim10 confirm | tim23-1 conf
COc1ccccc1C(=O)C1CCCN(C(=O)c2ccco2)C1 (configuration not stated) | 2 | 22 | 3 | 12 | -1 | -8 | x | x | x | x | x | x
Cn1nnc(NC(=S)NC(=O)c2cccc3c(Cl)cccc23)n1 | 52* | 49* | 2 | 54* | -7 | 11 | 64* | 74* | 46 | -2 | x | 39*
O=C(Nc1cccc(Cl)c1)N1CCc2ccccc2C1 | 65* | 38 | -4 | 66* | 2 | 64* | 85* | 74* | 75* | x | 62* | 84*
Oc1ccc(Oc2ccc(Oc3ccc(O)cc3)cc2)cc1 | 59* | -10 | 2 | 79* | 38* | -16 | 83* | 93* | 85* | x | x | 51*
Cc1nn(-c2ccc(F)cc2F)c(=O)c2noc(C)c12 | 6 | -14 | 1 | 21 | 28 | -14 | x | x | x | x | x | x
O=C(N/N=C/c1ccc(F)cc1)c1c(O)c2ccccc2[nH]c1=O | 24 | -7 | -1 | 30 | 37 | 23 | x | x | x | x | x | x
Clc1ccc(-n2nnnc2Sc2ncnc3sccc23)cc1 | 70* | 43* | -3 | 64* | x | 2 | 74* | 94* | 76* | 33* | x | 50*
Cn1c(N2CCCC2)nc2c1c(=O)n(Cc1ccc(Cl)cc1)c(=O)n2C | 53* | 55* | -2 | 74* | 20 | 56* | 33 | x | x | 40* | 35* | 60*
